# GalR3 antag: blocks the human galanin receptor 3; O60755; HEK293 GalR3-CNG cAMP membrane potential fluorescence; galR3 body fused to GalR1 C-terminus; inhibition, % at 3 µM; 360,000 tested, 0.44% active; AID 651719;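 active means inhibition above the screen-wide average plus 3 SD, cut at about 13% in these data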;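 further: forskolin and galanin both at EC90 stimulate the cells; cAMP rise reported by CNG channel membrane potential dye signal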
# Gli-Sufu antag: antagonists of Gli-Sufu signaling; 340,000 tested, 0.74% active; Sufu-KO-LIGHT fibroblasts, Gli luciferase reporter luminescence; inhibition, % at 5 µM;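 active means inhibition above about 55%, limit read from the data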
# Jurkat NFkB inh: inhibitors of the PMA/ionomycin-induced NF-kB reporter in Jurkat cells; AID 435003; PMA/ionomycin-induced NF-kB luciferase reporter, luminescence; 330,000 tested, 0.53% active; inhibition, % at 4 µM; in the data active means inhibition above about 50%
# COUP-TFII inh: inhibitors of human COUP-TFII (NR2F2); P24468; inhibition, % at 8.6 µM; HEK293T NGFI-A luciferase reporter, luminescence; 370,000 tested, 0.7% active;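 active means inhibition above a per-plate cutoff, mean inhibition of test wells between control levels plus 3 SD, cut at about 38% in these data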;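 further: cells cotransfected with COUP-TFII expression vector driving the NGFI-A reporter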
# Target sequence (P24468 whole entry, looked up): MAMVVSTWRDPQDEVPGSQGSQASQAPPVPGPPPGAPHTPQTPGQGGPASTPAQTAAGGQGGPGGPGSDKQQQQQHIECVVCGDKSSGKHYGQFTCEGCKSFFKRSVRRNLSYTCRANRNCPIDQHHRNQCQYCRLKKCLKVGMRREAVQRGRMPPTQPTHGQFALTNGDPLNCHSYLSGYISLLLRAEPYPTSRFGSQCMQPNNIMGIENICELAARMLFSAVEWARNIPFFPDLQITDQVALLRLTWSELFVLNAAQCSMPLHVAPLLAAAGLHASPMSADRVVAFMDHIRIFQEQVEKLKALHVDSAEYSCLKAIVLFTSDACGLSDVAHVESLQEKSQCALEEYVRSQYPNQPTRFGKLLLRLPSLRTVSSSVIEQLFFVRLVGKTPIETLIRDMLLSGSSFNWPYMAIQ
# 697 NFkB inh: lowers PMA/ionomycin-induced NF-kB signal in 697 B cells | inhibition, % at 4 µM | 697 B-cell NF-kB luciferase reporter, 16 h | AID 435022 | 330,000 tested, 0.33% active; in the data active means inhibition above about 35%
# Gli antag conf: confirmation of Gli-SUFU pathway antagonists. shares compounds with Gli-Sufu antag. Sufu-KO-LIGHT cells, Gli luciferase reporter, luminescence. inhibition, % at 5 µM. 2,500 tested, 40% active. AID 602428;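 active means mean inhibition at 5 µM reaching about 45%, limit read from the data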
# SufuKO cytotox: cytotoxic in Gli-SUFU antagonist counter-screen; shares compounds with Gli-Sufu antag; Sufu-KO-LIGHT cells cytotoxicity, ATP luminescence; cytotoxicity, % at 5 µM; 2,500 tested, 32% active; AID 651994;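 active means mean cytotoxicity at 5 µM above about 25%, limit read from the data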;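 further: cells exposed to compound overnight for roughly 16 to 18 hours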
# Wnt3a cs: inhibits Wnt3a reporter, counter-screen for Gli-SUFU antagonists; shares compounds with Gli-Sufu antag; Wnt-LIGHT cells, Wnt3a-driven luciferase reporter, luminescence; 2,500 tested, 20% active; inhibition, % at 6.25 µM;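 active means mean inhibition above about 25%, limit read from the data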
# A number is an active result; 0 = inactive; - = no result given. Only some compounds are listed: those with a hit (about 2% of all), similar ones and a draw of the others.
SMILES,GalR3 antag,Gli-Sufu antag,Jurkat NFkB inh,COUP-TFII inh,697 NFkB inh,Gli antag conf,SufuKO cytotox,Wnt3a cs
O=C(c1cnc(N2CCN(c3ccccn3)CC2)c2ccccc12)N1CCN(c2cccc(Cl)c2)CC1,0,65,0,0,0,54,36,0
Cc1ccn(CCSCC(=O)O)n1,0,0,0,0,0,0,0,0
Cc1sc2nc(CSc3ccccc3)nc(NCCN(C)C)c2c1C,0,0,0,0,0,-,-,-
Cc1ccc(C)c(OCC(O)CN2CCC(CN3C(=O)c4cccc5cccc(c45)C3=O)CC2)c1 (stereo not given),0,0,0,0,0,0,0,28
Cc1noc(/C=C/c2ccccn2)c1[N+](=O)[O-],0,99,0,0,0,0,29,0
O=C(NCc1ccccc1)C1(C(=O)C2CC2)CC(c2ccccc2C(F)(F)F)=NO1 (stereo not given),-,-,-,0,-,-,-,-
COc1ccc(NS(=O)(=O)c2cc(NC(=O)c3cnc(C)cn3)ccc2N2CCCC2)cc1,0,0,0,0,0,-,-,-
O=C(Cn1nc(-c2ccccc2)ccc1=O)NCCc1cccc(F)c1,-,-,-,0,-,-,-,-
C=CCn1c(O)c(N=NC(=S)Nc2cccc(C)c2)c2ccccc21,0,0,0,0,0,57.1,26.0,0
CC12CCC(=O)C=C1CCC1C2C(O)CC2(C)C(c3csc(N)n3)CCC12 (stereo not given),0,59,-,0,-,61,0,32
CCN(CC)S(=O)(=O)c1cccc(-c2nn(-c3ccccc3)cc2/C=C(\C#N)C(=O)NCc2ccco2)c1,0,0,0,0,0,-,-,-
COc1ccccc1Nc1nc(NCc2ccco2)c2ccccc2n1,0,0,0,0,0,-,-,-
CC(C)(C)C1CCC(OC(=O)C[N+]2(C)CCCCC2)CC1 (stereo not given),0,0,0,0,0,0,0,0
Cc1cc(C)c(S(=O)(=O)N2CCN(C(=O)c3c(C)nn(-c4ccccc4)c3Cl)CC2)c(C)c1,0,98,-,0,-,0,0,0
N#Cc1cccnc1N1CCN(C(=O)c2ccc3c(c2)S(=O)(=O)c2ccccc2C3=O)CC1,0,0,0,0,0,0,0,0
CC(=O)c1cnc(N2CCCCC2)nc1C,0,56,0,0,0,0,29,0
COc1cc(C(=O)N/N=C(\c2ccccc2)c2ccccn2)cc(OC)c1OC,0,92,0,0,0,84,38,57
C=CCN1C(=O)[C@@H](CC(=O)N2CCC(c3ccccc3)CC2)[C@]2(C(=O)OCC)CCCCC/C=C/12,-,-,-,0,-,-,-,-
O=C(N/N=C\c1cccc(F)c1)c1ccc(Cn2cc(Br)c([N+](=O)[O-])n2)o1,0,0,0,0,0,-,-,-
CCOC(=O)c1ccccc1NC(=O)Nc1ccc(OC)c(OC)c1,0,61.5,0,0,0,0,0,0
C=CCN(CC#Cc1ccccc1)Cc1ccc(OC)cc1OC,-,-,-,0,-,-,-,-
NC(=O)CC(NC(=O)c1ccc(Br)cc1)c1ccc(N2CCCCCCC2)c([N+](=O)[O-])c1 (stereo not given),0,60,0,0,0,0,0,0
Cc1ccccc1-c1nnc2n1N=C(c1ccc(O)c(O)c1)CS2,-,-,-,0,-,-,-,-
Cc1cc(C)cc(OCC(O)CN2CCN(Cc3ccc4c(c3)OCO4)CC2)c1 (stereo not given),0,64,0,0,0,0,0,0
CCOC(=O)CC[C@@]1(C(=O)OCC)C[C@@H](CC(=O)NCCCOC)C(=O)N2CCCC=C21,-,-,-,0,-,-,-,-
SMILES,GalR3 antag,Gli-Sufu antag,Jurkat NFkB inh,COUP-TFII inh,697 NFkB inh,Gli antag conf,SufuKO cytotox,Wnt3a cs
NC1=NC[C@H](c2ccccc2)N1CCCCC1CCCCC1,0,62,0,0,0,54,34,0
COC(=O)[C@H](C(C)C)N(Cc1cn(Cc2ccccc2)nn1)S(=O)(=O)c1ccc(F)cc1Br,-,-,-,0,-,-,-,-
Cc1ccc(-c2csc(NC(=O)c3c(C)noc3C)n2)s1,-,0,0,-,0,63.7,34.2,0
COc1ccccc1CCNC(=O)C(=O)NCCC1CCCCN1S(=O)(=O)c1ccccc1 (stereo not given),0,0,0,0,0,-,-,-
CCC(=O)Nc1cccc(-c2nc3ccc(C)cc3o2)c1,0,0,0,0,0,-,-,-
CN1C(=O)C[C@@](C#N)(C(=O)Nc2nc3ccc(F)cc3s2)[C@H]1c1ccccc1,-,-,-,0,-,-,-,-
CSc1ccc(C2(O)Cc3cccc[n+]3C2c2ccccc2)cc1 (stereo not given),0,56,0,0,0,0,0,0
COCCCNS(=O)(=O)c1ccc(S(=O)(=O)N2CCCC2)cc1,0,0,0,0,0,-,-,-
COC(=O)c1ccc2c(c1)C(C)(C)C(/C=C/c1ccc(OC)c(OC)c1OC)=[N+]2C,0,0,0,0,0,-,-,-
CC[C@H](C)Cc1cn([C@@H](CCCN=C(NC(=O)OC(C)(C)C)NC(=O)OC(C)(C)C)C(=O)NCCCCCCCCCCC(=O)N2CCN(C(=O)OC(C)(C)C)CC2)nn1,-,0,0,-,0,-,-,-
C=C(C)Cn1c(SCC(=O)N/N=C(\C)c2ccc(Br)cc2)nnc1-c1ccc(Br)cc1,-,-,-,0,-,-,-,-
O=C1C[C@H](C(=O)Nc2ccc(Cl)cc2)[C@@H](c2ccccc2)O1,-,-,-,0,-,-,-,-
COC(=O)[C@]12C[C@H](CC(=O)NCCc3ccccc3OC)C(=O)N(Cc3ccc(Cl)cc3Cl)C1=C[C@H](C(C)(C)C)O[C@@H]2C,-,-,-,0,-,-,-,-
CC(=O)Nc1ccc(N2C(=O)CSC2c2c(F)cccc2Cl)cc1 (stereo not given),0,0,0,0,0,0,0,0
COc1ccc(/C=C2\COc3ccccc3C2=O)c(OC)c1,0,0,0,0,0,-,-,-
O=c1c2ccccc2nc2n1C(CSCc1ccc(Cl)cc1Cl)CS2 (stereo not given),0,0,0,0,0,0,33,0
Cc1cc(N2CCN(C(=O)OC(C)(C)C)C[C@H]2C)ccc1N1CCN(Cc2ccccc2)[C@@H](C)C1,0,-,-,0,-,-,-,-
Cc1cc(OCC(=O)NC2CC2)c2c(C)cc(=O)oc2c1,-,0,0,-,0,-,-,-
CCOc1ccc(-n2c(SCc3ccc(C#N)cc3)nnc2-c2ccco2)cc1,-,-,-,0,-,-,-,-
CC1=C2N=C(N)N(Cc3ccccc3)C(Cc3ccccc3)C2n2c(=O)n(-c3ccccc3)c(=O)n2C1 (stereo not given),-,-,-,0,-,-,-,-
CCCCCc1nc2c(=O)n(C)c3ccccc3c2o1,0,76.4,0,0,0,0,0,0
COc1ccccc1C(=O)N/C(=C\c1ccc(Br)cc1)C(=O)NCC(=O)O,0,97,0,0,0,0,0,0
COc1ccc(Nc2cc(C)nc(NCc3ccccc3)n2)cc1,0,0,0,0,0,-,-,-
Cc1ccc(C(=O)ONc2ccc(N=O)cc2)cc1,0,65.5,0,0,0,0,0,0
